# Screening results from PubChem.
# TWEAK Fn14 block: inhibitors of TWEAK-Fn14 signaling, primary screen, luciferase reporter cells, uHTS; TWEAK-stimulated Fn14 reporter cells, luciferase luminescence, 8 h; actives 2% (n = 360,000); inhibition, % at 10 µM; in the data active = inhibition above about 50%
# TROY signal inh: inhibitors of TROY-driven NF-kB signaling, primary screen, Q293 LMP1-TROYcd cells, NF-kB luciferase, uHTS; actives 0.98% (n = 360,000); inhibition, % at 10 µM; Q293 LMP1-TROYcd NF-kB luciferase reporter, 4 h;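 active = compounds whose plate-normalised and pattern-corrected inhibition of the luciferase reporter signal at the single screening dose is 50% or more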
# HSF1 activator: HSF-1 activators, primary screen, NIH3T3-HGL cells, MG132 stress, luminescence, single point. NIH3T3-HGL HSF-1 luciferase reporter, 8 h; 100% = twice DMSO control signal. activation, % at 9 µM. actives 1.7% (n = 300,000). AID 504408, 2011;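 active = mean replicate activation of at least 50% with a set share of replicates each reaching 50%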;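 also: 0% = median of the neutral control wells and 100% = twice that signal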
# HSP90 refold inh: HSP90 inhibitors, primary screen, cell lysate, luminescence | Heat shock protein HSP 90 (rabbit reticulocyte lysate; luciferase refolding) | Rabbit reticulocyte lysate, luciferase refolding luminescence, 3 h | inhibition, % at 5.6 µM | actives 0.91% (n = 290,000) | AID 1789, 2009;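 active = inhibition above the screen-wide mean plus 3 SD, computed separately per campaign, cut at about 16% in these data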;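 also: 0% = DMSO wells and 100% = 60 µM geldanamycin wells; inhibitors lower the luminescence because luciferase stays unfolded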
# EBV LMP1 NFkB: EBV LMP1-driven NF-kappaB luciferase reporter inhibitors, primary screen, cell-based, luminescence, single point; LMP1-induced NF-kappaB luciferase reporter cells; inhibition, % at 12.5 µM; actives 0.69% (n = 350,000); AID 504558, 2011; in the data active = inhibition above about 41%;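 also: 0% = neutral control wells and 100% = reference inhibitor control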
# HSF1 inhib: HSF1 inhibitors in luciferase reporter cells, primary screen, cell-based, NIH3T3, luminescence | actives 0.77% (n = 300,000) | activity change, negative = inhibition, % at 7.5 µM (by protocol) | NIH3T3-HGL HSE-luciferase, MG132-induced, luminescence 8 h; hits give low values | AID 2098, 2009;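 active = more than half of replicate wells show activity change below -50%, luminescence cut by over half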;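 also: luciferase reports HSF-1 transcriptional activity via heat shock element; 0% = median of DMSO wells and -100% = zero luminescence signal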
# * hit, by the source's call; ? = inconclusive; / = not tested or not shown. Rows were chosen to be rich in hits. Some 4.7% of all compounds tested hit in one or more screens of this group.
SMILES,TWEAK Fn14 block,TROY signal inh,HSF1 activator,HSP90 refold inh,EBV LMP1 NFkB,HSF1 inhib
CCc1nc2ccc(C(=O)NCCc3c[nH]c4ccccc34)cn2c1N(C)CCCc1ccccc1,33,5,/,/,/,/
O=C(N/C(=C/c1cccc(Br)c1)c1nc(=S)[nH][nH]1)c1ccccc1,0,-8,5,0,1,5
CCOC(=O)C(=Cc1ccc(-c2ccsc2C(=O)OC)o1)C(=O)OCC,32,-24,90*,-5,-11,75
COC(=O)[C@]12CCCCC=C1N(CCC1=CCCCC1)C(=O)[C@H](CC(=O)N1CCCC1)C2,6,8,/,/,/,/
c1ccc2c(c1)nnn1c3ccccc3nc21,/,/,62*,11,/,29
COc1ccc(/C=N/NC(=O)c2ccc3c(c2)OCCO3)cc1[N+](=O)[O-],-4,-62,-76,-2,3,-80*
C[C@@H]1CN([C@@H](C)CO)C(=O)CCCn2nncc2CO[C@@H]1CN(C)C(=O)Nc1ccc(N2CCN(C)CC2)cc1,-15,-6,/,/,4,/
Cc1ccc(S(=O)(=O)c2ncccc2[N+](=O)[O-])cc1,95*,53*,-97,14,29,-97*
Cc1ccc(S(=O)(=O)NCCOc2nc(N3CCOCC3)nc(N3CCOCC3)n2)cc1,-35,-6,58*,2,0,22
CC(=O)Nc1ccc(Br)c2ccccc12,5,2,-8,0,-1,-14
CCOC(=O)c1ccc(NC(=S)N2CCCC(C)C2)cc1 (stereo not given),13,-54,62*,0,-8,26
O=C(/C=C/c1ccco1)N1CCN(S(=O)(=O)c2cccs2)CC1,-3,8,-6,-2,6,0
O=C(Nc1ccc2c(c1)OCCO2)NC1(C(F)(F)F)Oc2ccccc2O1,89*,28,-72,-2,5,-67*
CNC(=O)c1ccsc1NC(=O)c1ccc(Cl)s1,-2,-55,-72,-4,-22,-66*
CC(C)(C)N1C(=O)Cc2c1nc(N)c1c(N)nc(N3CCCCC3CO)c(C#N)c21 (stereo not given),7,-10,68*,2,-15,24
Cc1ccccc1C(=O)NC1CC2CCCC(C1)N2CC(C)C (stereo not given),4,-25,/,/,-7,/
COc1ccc(OC)c(S(=O)(=O)NC(=O)C2(C)CCN2C(=O)Cc2ccccc2)c1 (stereo not given),4,-3,/,/,/,/
COc1cccc(CNc2nc3cc(-c4cccc(Cl)c4)sc3c(=O)n2C)c1OC,50*,10,/,/,/,/
O=C(CCl)N(Cc1cc(=O)[nH]c2ccccc12)c1ccccc1,82*,8,11,2,20,11
Cc1ccc(CNC(=O)Nc2nnc([C@@H]3C[C@H](O)[C@@H](CO)O3)s2)cc1,7,-7,/,/,/,/
COC(=O)N1CCCCC1c1cc(C(=O)N2CCOCC2)no1 (stereo not given),10,-1,/,/,/,/
COc1ccc(/C=N/n2c(-c3cc(C)[nH]n3)n[nH]c2=S)cc1OC,-19,9,-79,2,/,-74*
CC1(C)CC(=O)C=C(c2ccc(-c3cccc4c3sc3ccccc34)cc2)C1=O,-41,-64,/,/,-3,/
COCOCCn1cc(CN2CCS(=O)(=O)N(Cc3ccc(-c4ccc(F)cc4)cc3)C(CC(C)C)C2=O)nn1 (stereo not given),35,22,/,/,4,/
C=C(C)C(=O)Nc1ccc2nn(-c3ccccc3O)nc2c1,36,-24,/,/,-42,/
SMILES,TWEAK Fn14 block,TROY signal inh,HSF1 activator,HSP90 refold inh,EBV LMP1 NFkB,HSF1 inhib
CCOC(=O)Cc1ccc(Nc2nc(NCc3ccccc3)nc3ccsc23)cc1,93*,57*,/,/,/,/
COc1cc(/C=N/NC(=S)Nc2cccc(C(=O)O)c2)ccc1O,-16,-60,-50,9,74*,?
CC(C)(C)c1ccc(C(=O)Nc2ccc([N+](=O)[O-])cn2)cc1,-10,-15,54*,-4,-45,38
c1ccc2[nH]c(-c3cscn3)nc2c1,-8,-27,22,4,-8,12
COC(=O)C(=O)C1CCc2c(Cl)cc(OC)c(OC)c2C1=O (stereo not given),8,3,2,/,87*,2
O=C1CCCC/C1=N\Nc1ccc(OCc2ccccc2)cc1,-21,-32,19,6,-1,8
CC(=O)c1nn(-c2ccc(Cl)cc2)cc1C(=O)c1ccccc1,-20,10,/,/,4,/
O=C(c1ccc2c(c1)CCC2)N1CCN(Cc2c(F)cccc2Cl)CC1,14,-9,/,/,5,/
CN(CCO)c1nc(N)c2c(N)nc3c(c2c1C#N)CC(=O)N3C1CCCC1,/,/,14,5,/,3
CCOC(=O)N1CCN(C(=O)c2ccc3c(=O)n(-c4ccc(OC)cc4OC)c(=S)[nH]c3c2)CC1,12,19,-15,0,1,1
CCNC(=O)O/N=C(\C)c1sc(-c2ccc(Cl)cc2)nc1C,14,-25,60*,1,-11,34
CCNc1nc(NCC)n2c(SCC(=O)Nc3ccccc3)nnc2n1,-1,2,11,-4,-1,-3
COc1ccc(-c2oc3c(c2C#CC2(O)CCCCC2)C(OC(C)=O)CCC3)cc1 (stereo not given),3,-8,/,/,/,/
CCCc1cc(C(=O)Nc2sc3c(c2C#N)CCC3)no1,100*,-28,3,-1,-5,-1
Cn1cccc1/C=N/n1c(-c2ccc(Cl)cc2)n[nH]c1=S,7,10,6,-1,-6,5
O=C(CCS(=O)(=O)c1ccccc1)N(CCCN1CCOCC1)c1nc2c(F)cccc2s1,24,-5,161*,/,-4,141
COc1ccc(C(CNC(=O)C(CCSC)NC(=O)c2ccccc2Cl)N2CCCC2)cc1 (stereo not given),2,-25,/,/,1,/
CCCn1c(C)cc(C(=O)COC(=O)c2cc(=O)[nH]c3ccccc23)c1C,-21,-20,/,/,-11,/
O=C(NCc1ccc(F)cc1)c1cc(C2CCCCN2C(=O)c2ccc(Cl)cc2)on1 (stereo not given),-35,15,/,/,/,/
N#CC1C(=O)c2ccccc2C1c1ccccc1 (stereo not given),-20,52*,/,/,-3,/
Cc1ccc(NC(=O)COC(=O)C2CC3C=CC2C3)cc1S(=O)(=O)N1CCCCC1 (stereo not given),16,26,63*,-2,2,33
Nc1ccn([C@@H]2O[C@H](CNC(=O)[C@@H](N)CSCc3ccccc3)[C@@H](O)[C@H]2O)c(=O)n1,-10,0,/,/,-3,/
